From PubChem BioAssay
This is a sample that favours compounds with a hit; in the whole collection about 2.5% have one here.
ULK1 inh = ULK1 kinase inhibitors, primary screen, biochemical, AlphaScreen; AlphaScreen Atg13 phosphorylation by ULK1, luminescence; inhibition, % at 5.96 µM; actives 1.9% (n = 30,000); AID 1259251, 2017; in the data active = inhibition above about 43%
ASK1 primary = ASK1 kinase inhibitors, primary screen, biochemical, AlphaScreen; AlphaScreen MKK6 phosphorylation by ASK1, luminescence; inhibition, % at 7.44 µM; actives 0.99% (n = 22,000); AID 1159602, 2016; in the data active = inhibition above about 35%
Each line names hits and unclear results; the compound was inactive in the other large screens.

COc1cc(N2CCOCC2)ccc1Nc1cc(Nc2ccccc2-c2ncco2)c(C(F)(F)F)cn1	none
Cn1c(Nc2nc(NCCN3CCOCC3)c3ncn(-c4ccsc4)c3n2)nc2ccccc21	none
O=C1CCCN1CCn1cnc2c(Nc3ccc(N4CCOCC4)cc3)nc(NC3CCN(Cc4ccccc4)CC3)nc21	none
OCCNc1nc(Nc2ccccc2)nc2nc[nH]c12	none
Nc1cccc(-c2nc(N)c3ncn(Cc4ccc(C(F)(F)F)cc4)c3n2)c1	none
O=C1CCCN1CCCNc1nc(Nc2ccccc2)nc2nc[nH]c12	ULK1 inh 46
COc1cc(Nc2nc(Nc3ccccc3)ncc2C)cc(OC)c1OC	ULK1 inh 62
Cn1cc(-c2ccc3cnc(Nc4ccc(-n5cnc(N6CCOCC6)n5)cc4)nc3c2-c2ccccc2)cn1	none
COc1cc(Nc2ccnc(-c3ccc(N4CCOCC4)nc3)n2)cc(OC)c1OC	ULK1 inh 74
Cc1ccc(C(N)C(=O)N2CCC(C(=O)Nc3ccc4[nH]ncc4c3)C2)cc1 (configuration not stated)	none
CC(=O)Nc1ccc(Nc2nc(NC3CCC(O)CC3)nc3c2ncn3-c2ccsc2)cc1 (configuration not stated)	ULK1 inh 44.4
Cc1cnc(Nc2ccc(N3CCOCC3)cc2)nc1Nc1ccc(N2CCOCC2)cc1	none
COc1cc(Nc2nc(Nc3ccncn3)nc3nc[nH]c23)cc(OC)c1OC	none
Cc1cc(NC2CC2)nc(Nc2ccc(N3CCOCC3)cc2)n1	none
c1ccc(-c2nc3ncnc(NC4CC4)c3[nH]2)cc1	none
O=C1CCCN1CCCNc1nc(Nc2ccncc2)nc2nc[nH]c12	ULK1 inh 55
COc1cc2nc(Nc3ccc(N4CCOCC4)cc3)nc(Nc3ccc(NC(C)=O)cc3)c2cc1OC	none
CNC(=O)c1ccccc1Nc1cc(Nc2ccc(OC3CCN(C)CC3)cc2OC)ncc1C(F)(F)F	ULK1 inh 95
N#Cc1ccc(Nc2ncc(Cl)c(Nc3ccccc3C(N)=O)n2)cc1	ULK1 inh 46
N[C@@H](Cc1ccc(Br)cc1)C(=O)N1CCC(c2nc(-c3ccncc3)no2)CC1	ULK1 inh 71.7
CC(C)n1cnc2c(Nc3ccc(N4CCOCC4)cc3)nc(Nc3nccc4ccccc34)nc21	none
c1cncc(CNc2nc(-c3ccc(N4CCOCC4)nc3)nc3nc[nH]c23)c1	ULK1 inh 59
CC(C)n1cnc2c(NCCCN3CCCC3=O)nc(Nc3cccnc3)nc21	none
COc1cc(Nc2nc(Nc3cc(OC)c(OC)c(OC)c3)c3ncn(Cc4ccc(C(F)(F)F)cc4)c3n2)cc(OC)c1OC	none
c1cncc(CNc2nc(N3CCOCC3)nc3c2ncn3C2CCCCC2)c1	none
Cc1cnc(-c2ccc(C(=O)N3CCN(C)CC3)cc2)nc1Nc1ccc(N2CCOCC2)cc1	none
CN1CCN(CCNC(=O)c2cccc(CN(C(=O)c3nc4ccc(-c5cn[nH]c5)cc4s3)C3CC3)c2)CC1	ULK1 inh 53.4
COCCNC(=O)c1ccc2cncc(-c3ccsc3)c2n1	ULK1 inh 53 (no result: ASK1 primary)
O=C(NC1CC1)c1ccc(-c2nc(NCc3ccccc3)c3ncn(Cc4ccc(C(F)(F)F)cc4)c3n2)cc1	none
CNS(=O)(=O)c1ccccc1Nc1cc(NC(=O)Cc2ccc(OC)cc2)ncc1C(F)(F)F	ULK1 inh 57
NC(=O)c1ccccc1Nc1nc(Nc2ccc(N3CCCC3=O)cc2)ncc1Cl	ULK1 inh 92
c1nc(NC2CC2)cc(N2CCN(Cc3ccc4c(c3)OCO4)CC2)n1	none
C[C@@](O)(C(=O)Nc1ccc2[nH]ncc2c1)c1ccc(Br)cc1	none
CC(C)Oc1cc(-c2cn[nH]c2)ccc1NC(=O)C1COc2ccccc2O1 (configuration not stated)	none
Cc1ccc(-c2cccc3cnc(Nc4cccc(C(=O)N5CCCC5)c4)nc23)cn1	ULK1 inh 50.8
Cc1cnc(Nc2nccc3ccccc23)nc1Nc1ccc(N2CCOCC2)cc1	ULK1 inh 46
CC(C)NC1CCC(Nc2cc(Nc3ccccc3C(N)=O)c(C(F)(F)F)cn2)CC1 (configuration not stated)	none
Cc1cccc(Nc2ccc3c(cnn3-c3cccc(C(=O)NCCN4CCN(C)CC4)c3)c2)c1Cl	none
CNC(=O)c1ccccc1Nc1cc(NC(=O)Cc2ccc(N)cc2)ncc1C(F)(F)F	ULK1 inh 68
COc1ccc(CCNc2ccnc(-c3c(C)noc3C)n2)cc1	none
O=C(c1nnc(-c2ccccc2)o1)N1CCOCC1	none (no result: ASK1 primary)
c1cc(-c2ccc3cnc(Nc4ccc(-n5cnc(N6CCOCC6)n5)cc4)nc3c2)ccn1	none
Cn1cc(-c2cccc3cnc(NC4CCN(C(=O)N5CCCC5)C4)nc23)cn1 (configuration not stated)	none
COc1cc(Nc2nc(NCCO)c3[nH]cnc3n2)cc(OC)c1OC	ULK1 inh 63
CCCNc1ncnc2c1nc(-c1ccc(N3CCN(C)CC3)cc1)n2C(C)C	none
